Screens deposited in PubChem BioAssay by several laboratories.
Only some compounds are listed: those with a hit (about 0.74% of all), similar ones and a draw of the others.
HMGR II inh = inhibitors of E. faecalis class II HMGR, primary screen, biochemical, Enterococcus faecalis. HMG-CoA reductase (Enterococcus faecalis, mvaE). purified E. faecalis HMGR, NADPH absorbance 340 nm kinetic. inhibition, % at 10 µM. 190,000 compounds, 0.41% hits. AID 1066, 2008;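 active means inhibition above a set limit, the median over all tested compounds plus 3 SD, cut at about 9.5% in these data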;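 further: enzyme runs in reverse so mevalonate oxidation gives rising NADPH absorbance; 0% = complete reaction with DMSO and 100% = background rate lacking mevalonate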
Furin inhibitor = human furin inhibitors, primary screen, biochemical, fluorescence intensity; P09958; purified furin, fluorogenic substrate cleavage; inhibition, % at 20 µM or 30 µM; 220,000 compounds, 0.061% hits; in the data active means inhibition above about 25%
Target sequence (P09958 108-714 limits assumed): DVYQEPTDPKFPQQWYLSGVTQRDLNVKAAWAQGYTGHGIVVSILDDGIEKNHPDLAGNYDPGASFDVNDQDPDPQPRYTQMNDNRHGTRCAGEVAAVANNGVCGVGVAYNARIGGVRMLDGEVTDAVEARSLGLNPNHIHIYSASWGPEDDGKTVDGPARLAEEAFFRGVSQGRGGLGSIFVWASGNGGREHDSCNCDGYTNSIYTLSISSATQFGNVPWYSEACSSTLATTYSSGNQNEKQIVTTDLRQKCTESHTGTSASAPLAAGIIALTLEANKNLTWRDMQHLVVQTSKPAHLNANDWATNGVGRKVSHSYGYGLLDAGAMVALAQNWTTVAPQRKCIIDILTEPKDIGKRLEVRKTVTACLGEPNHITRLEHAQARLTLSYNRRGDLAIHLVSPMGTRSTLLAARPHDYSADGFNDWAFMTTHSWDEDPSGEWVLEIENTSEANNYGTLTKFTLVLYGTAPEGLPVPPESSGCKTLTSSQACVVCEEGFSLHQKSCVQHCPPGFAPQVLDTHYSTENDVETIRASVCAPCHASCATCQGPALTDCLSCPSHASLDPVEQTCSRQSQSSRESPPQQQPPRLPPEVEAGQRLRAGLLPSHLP
DTT redox prof = compounds producing H2O2 with reducing agent – biochemical, NIH compound library profiling, artefact control for MLSCN library redox annotation, primary screen. DTT-dependent redox cycling H2O2, phenol red/HRP absorbance; 100% = 100 µM peroxide control, 0% = buffer. activation, % at 10 µM. 200,000 compounds, 0.03% hits. AID 878, 2007;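 active means activation of at least 50% relative to the plate's high and low controls in the primary single-dose screen; inactive means activation below 50%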;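 further: compound incubated with DTT at 0.8 mM final as the reducing agent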
TbHK1 inh = Trypanosoma brucei hexokinase 1 inhibitors, primary screen, biochemical, G6PDH-coupled NADH absorbance, MLSCN library. recombinant TbHK1, G6PDH-coupled NADH A340. inhibition, % at 10 µM. 220,000 compounds, 0.11% hits;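 active means inhibition of 50% or more in the single-dose primary screen; inactive means inhibition below 50%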
pCIP destab = p/CIP-EGFP fusion destabilizers, primary screen, fluorescence, F442A cells; Q05BA5; 16 h; decrease of EGFP signal, % at 10 µM; 290,000 compounds, 0.01% hits; AID 1984, 2009;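 active means EGFP signal decrease of at least 30% at 10 µM or well 3 SD below plate mean, unless failing retest; inactive means the rest, including hits failing retest or dose response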
p97 ATPase inh = inhibitors of human p97 ATPase, primary screen, biochemical. recombinant p97 ATPase, Kinase-Glo ATP luminescence, 3 h. inhibition, % at 8 µM. 220,000 compounds, 0.42% hits. AID 1481, 2009; in the data active means inhibition above about 15%;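 further: 0% = DMSO vehicle and 100% = wells lacking enzyme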
p97 confirm = p97 ATPase inhibitors, retest, confirmation, biochemical | 760 compounds, 44% hits | AID 1517, 2009 | inhibition, % at 8 µM | recombinant p97 ATPase, Kinase-Glo ATP luminescence | shares compounds with p97 ATPase inh;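 active means percent inhibition of p97 ATPase above a set limit, the primary screen's mean plus 3 SD, cut at about 15% in these data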;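 further: 0% = DMSO wells and 100% = wells lacking p97 protein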
* marks the source's active call; other numbers are inactive results; x = not tested or not shown.

SMILES | HMGR II inh | Furin inhibitor | DTT redox prof | TbHK1 inh | pCIP destab | p97 ATPase inh | p97 confirm
Oc1cccc(NC(=S)N=Nc2c(O)[nH]c3ccc(Br)cc23)c1 | x | -11.5 | x | 0.6 | 14.6 | 25.5* | 22.7*
Oc1[nH]c2ccc(Br)cc2c1N=NC(=S)Nc1ccc(F)cc1 | x | -3.4 | x | -16.9 | -10.0 | 2.8 | x
Cc1[nH]c2ccccc2c1/C=N/NC(=O)c1cccs1 | -7.9 | -3.9 | 0.4 | -42.3 | -4.4 | 16.4* | 22.3*
CC(C)Cc1nn2c(N)c(/C=C3\C=Nc4ccccc43)c(=O)nc2s1 | -1.2 | -21.2 | -0.9 | -9.1 | -12.3 | 16.3* | 11.6
CCCNC(=O)c1ccc(COc2ccc(CCC)cc2OC)o1 | x | x | x | x | -2.3 | x | x
CC(C)CCN1CCC(n2nccc2NC(=O)c2ccc3c(c2)OCO3)CC1 | x | x | x | x | 6.3 | x | x
N#C/C(=C/c1ccc(Br)o1)C(N)=S | x | 0.2 | x | -48.8 | -4.1 | 35.1* | 30.2*
O=C(NC1(O)C(=O)c2ccccc2C1=O)c1ccccc1 | -7.2 | -18.5 | 0.0 | 2.6 | 7.1 | 9.0 | x
COc1ccc(N(C)C(=O)Nc2ccc3nsnc3c2)cc1 | 1.1 | -23.0 | -1.6 | -4.0 | -8.5 | 31.6* | 8.1
N#CC1=C(N)NC(SCC(=O)c2ccc(Br)cc2)=C(C#N)C12CCCCC2 | 0.2 | -8.0 | 0.2 | -4.8 | 1.6 | 15.0* | 5.7
Cc1c(C(=O)OCC(=O)Nc2ccc(S(N)(=O)=O)cc2)oc2c1ccc1ccccc12 | -5.5 | -13.1 | -0.1 | 5.3 | -4.9 | 15.8* | 8.3
Cc1[nH]c2ccccc2c1/C=N/NC(=O)c1cc(C(C)C)[nH]n1 | x | -5.5 | x | -63.5 | 4.7 | 17.3* | 17.4*
CC(C)Oc1ccc(CCC(=O)NNC(=O)CCC(=O)O)cc1 | x | -25.5 | x | 1.6 | -8.4 | 3.9 | x
Cn1c(SCC(=O)N2CCCc3ccccc32)nnc1-c1c[nH]c2ccccc12 | -4.0 | -3.1 | 2.5 | 3.1 | -4.9 | 16.1* | 5.9
N/C(=N\NC(=O)c1cccc(F)c1)c1cc2ccccc2oc1=O | x | -12.8 | x | -7.3 | 2.7 | 15.9* | 8.2
Cc1ccc(NC(=O)CN2C(=O)N/C(=C/c3cccn3-c3ccc(C(=O)O)cc3)C2=O)cc1 | 2.8 | -24.5 | -0.2 | 0.4 | 2.0 | 17.1* | 31.6*
Cc1[nH]c2ccccc2c1/C=N/NC(=O)CNC(=O)c1ccco1 | x | -18.7 | x | -38.3 | 16.4 | 7.8 | x
O=C(O)c1ccccc1SCC(=O)N1c2ccccc2Sc2ccccc21 | -0.2 | -17.2 | 1.4 | -3.9 | -0.7 | 66.1* | -1.3
Cc1cc(SCC(=O)Nc2ccc(O)cc2)n2nc(C)c(-c3ccccc3)c2n1 | x | -13.6 | x | -11.8 | 5.6 | 24.1* | 7.5
Cc1ccc(S(=O)(=O)N(C)CC(=O)NCCCn2ccnc2)cc1 | x | x | x | x | 1.2 | x | x
S=C(Nc1ccc2nsnc2c1)NC1CCCCC1 | -1.2 | -4.1 | -0.9 | 24.4 | 3.1 | 15.2* | 6.4
COC(=O)c1c(-c2ccccc2)csc1N1C(=O)Nc2ccccc2N1O | -6.0 | -5.6 | -0.2 | -6.8 | -4.6 | 15.3* | 23.1*
O=C(NCCCO)Nc1ccc2nc(-c3ccco3)c(-c3ccco3)nc2c1 | -7.0 | -15.4 | 1.1 | -7.0 | -3.2 | 25.4* | 22.5*
O=C(O)c1cc(-c2ccc(N3CCOCC3)cc2)nn1-c1ccc(F)cc1F | -12.3 | -14.8 | 0.1 | -3.5 | -7.9 | 1.1 | x
CC1CN(C(=O)COC(=O)c2ccc(F)cc2Cl)CC(C)O1 (stereo not drawn) | x | x | x | x | -8.6 | x | x
SMILES | HMGR II inh | Furin inhibitor | DTT redox prof | TbHK1 inh | pCIP destab | p97 ATPase inh | p97 confirm
CCn1nc([N+](=O)[O-])c(C(C#N)c2nc3cc(C(F)(F)F)ccc3s2)c(Cl)c1=O (stereo not drawn) | 2.9 | -8.1 | 0.3 | -13.3 | -9.6 | 34.8* | 41.8*
CCCCCn1c(NC(=O)c2ccco2)c(S(=O)(=O)c2ccc(C)cc2)c2nc3ccccc3nc21 | 8.3 | -14.6 | 1.0 | -9.5 | -9.4 | 26.1* | 10.2
CCc1ccccc1NC(=O)CCS(=O)(=O)c1ccc(Br)cc1 | x | x | x | x | 1.3 | x | x
CCOc1ccc(N=C2SC(C(=O)Nc3ccccc3C#N)C(N)=C2C(=O)Nc2ccc(Cl)cc2)cc1 (stereo not drawn) | 3.8 | -22.8 | -1.6 | -2.9 | 2.3 | 18.9* | 24.2*
CC(C)c1ccc2c(c1)CCC1C(C)(CN)CCCC21C (stereo not drawn) | x | -7.9 | x | 15.5 | 2.8 | 21.6* | 13.6
CCOC(=O)c1c(-c2ccccc2)csc1N1C(=O)Nc2ccccc2N1O | -6.2 | -11.1 | -0.3 | -4.4 | -5.7 | 18.1* | 20.9*
COc1cccc(/C=N/NC(=O)C[n+]2ccccc2)c1O | -6.0 | -30.9 | 0.2 | -21.8 | -5.1 | 7.3 | x
CCOc1ccc(-c2[nH]ncc2Oc2ccccc2OC)c(O)c1 | 1.5 | -16.8 | -0.1 | -2.2 | 0.5 | -2.9 | x
CC1CCCC(NC(=O)CCn2c(=S)oc3ccccc32)C1C (stereo not drawn) | x | -17.2 | x | -7.4 | -0.2 | 2.6 | x
O=C(O)/C=C/C(=O)NCCC(c1ccccc1)c1ccccc1 | x | 10.5 | x | -11.0 | 1.0 | 7.2 | x
Cn1c(=O)[nH]c(=O)c2c1nc(N1CCCC1)n2CC(O)COc1ccccc1 (stereo not drawn) | -5.3 | -15.3 | -0.5 | -1.0 | -2.4 | 1.7 | x
CCOc1ccc2nc(N3C(=O)CNC3=S)sc2c1 | x | -7.1 | x | -7.7 | -1.6 | -4.6 | x
O=C(O)c1ccc2nc(-c3ccco3)c(-c3ccco3)nc2c1 | -6.5 | -22.5 | 0.0 | -18.1 | -16.1 | 25.9* | 0.8
Clc1nc2c(-c3ccccc3)nnn2c2ccccc12 | x | -7.2 | x | -8.8 | -6.6 | 16.7* | 25.5*
Cc1cccc(N(CC(=O)NC2CCCC2)C(=O)CNC(=O)c2ccco2)c1C | x | x | x | x | 6.3 | x | x
CC1=NN(c2ccc(C)cc2C)C(=O)C1C(c1ccccc1O)C1C(=O)N(c2ccc(C)cc2C)N=C1C (stereo not drawn) | -5.5 | -29.7 | -0.1 | -4.2 | 4.3 | 27.8* | 7.9
O=c1cc(N=Nc2ccc(Cl)cc2)[nH]c(=O)[nH]1 | x | -18.8 | x | -39.9 | -8.5 | 28.3* | 15.2*
CCOC(=O)C1CCN(S(=O)(=O)c2cn(C)c(=O)n(C)c2=O)CC1 | -2.9 | -29.7 | -0.4 | 1.7 | -0.1 | 1.9 | x
